# Experimental data taken from PubChem BioAssay (Tox21).
# A number with no mark means an inactive call. Inconclusive results are not listed. Entries that show only a call come without a potency. Calls of active or inactive are those of the source. Calls follow the shape of the dose curve; as a rule, active = well fitted curve in the direction sought with a large enough effect in the repeat runs; inconclusive = weak or mixed curves; inactive = no such curve, though single readings can be large; an effect the other way counts as inactive or inconclusive.
# Legend:
# [1] = qHTS RealTime-Glo MT Cell Viability Assay in HepG2 cells - 40 hour (AID 1224870); also: nearly all actives have a fitted effect of over 50% in size
# Summary of the method: (§1)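 HepG2 cells mixed with RealTime-Glo MT reagents (NanoLuc plus cell-permeant prosubstrate) were seeded at 600 cells/well, incubated 5 h at 37 C/5% CO2, then pinned with compounds in DMSO; nonlytic luminescence tracked viability during 40 h treatment.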
# [2] = A CellTox Green Cytotoxicity Assay to monitor cytotoxicity in HEK293 cells - 40 hour (AID 1224871); also: nearly all actives have a fitted effect of over 45% in size
# Summary of the method: (§2)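 Fluorescence intensity, read at 0, 8, 16, 24, 32 and 40 h of compound treatment, reflected dye binding to DNA of dead HEK293 cells; compounds (23 nL, DMSO) were added 5 h after plating cells with reagent.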
# [3] = qHTS RealTime-Glo MT Cell Viability Assay in HEK293 cells - 16 hour (AID 1224872); also: nearly all actives have a fitted effect of over 50% in size; also: potency is read from the fitted curve at half-maximal effect
# Summary of the method: (§3)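 Luminescence generated by NanoLuc from substrate produced by living HEK293 cells served as the viability signal. Each value reflects the reading at its stated time point during continuous 40 h compound exposure at 37 C.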
# [4] = qHTS RealTime-Glo MT Cell Viability Assay in HepG2 cells - 8 hour (AID 1224873); also: nearly all actives have a fitted effect of over 55% in size
# Summary of the method: as §1
# [5] = A CellTox Green Cytotoxicity Assay to monitor cytotoxicity in HEK293 cells - 24 hour (AID 1224875); also: series mostly up to about 77 µM; nearly all actives have a fitted effect of over 45% in size
# Summary of the method: as §2
# [6] = A CellTox Green Cytotoxicity Assay to monitor cytotoxicity in HepG2 cells - 16 hour (AID 1224876); also: nearly all actives have a fitted effect of over 45% in size
# Summary of the method: (§4)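 Using 1536-well format, dye-containing HepG2 suspension was seeded, allowed 5 h at 37 C/5% CO2, dosed by pintool with compounds, positive and negative controls, and imaged for fluorescence across 40 h.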
# [7] = qHTS RealTime-Glo MT Cell Viability Assay in HepG2 cells - 32 hour (AID 1224877); also: nearly all actives have a fitted effect of over 55% in size
# Summary of the method: (§5)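 Tox21 10K library screened in qHTS format on HepG2 cells carrying RealTime-Glo reagents. Compounds were added after a 5 h preincubation, and the luminescent signal from continuous culture was measured repeatedly during 40 h treatment.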
# [8] = A CellTox Green Cytotoxicity Assay to monitor cytotoxicity in HepG2 cells - 24 hour (AID 1224878); also: nearly all actives have a fitted effect of over 45% in size
# Summary of the method: as §4
# [9] = A CellTox Green Cytotoxicity Assay to monitor cytotoxicity in HepG2 cells - 40 hour (AID 1224879); also: nearly all actives have a fitted effect of over 40% in size
# Summary of the method: as §4
# [10] = qHTS RealTime-Glo MT Cell Viability Assay in HEK293 cells - 0 hour (AID 1224880)
# Summary of the method: (§6)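 Viable HEK293 cells reduce a cell-permeant prosubstrate; the product diffuses out and is consumed by NanoLuc in the medium to give light. Compounds went in after a 5 h incubation and plates were read over the treatment course.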
# [11] = A CellTox Green Cytotoxicity Assay to monitor cytotoxicity in HEK293 cells - 32 hour (AID 1224881); also: nearly all actives have a fitted effect of over 40% in size
# Summary of the method: as §2
# [12] = A CellTox Green Cytotoxicity Assay to monitor cytotoxicity in HepG2 cells - 0 hour (AID 1224882); also: nearly all actives have a fitted effect of over 35% in size
# Summary of the method: as §4
# [13] = A CellTox Green Cytotoxicity Assay to monitor cytotoxicity in HepG2 cells - 32 hour (AID 1224883); also: nearly all actives have a fitted effect of over 50% in size
# Summary of the method: as §4
# [14] = A CellTox Green Cytotoxicity Assay to monitor cytotoxicity in HEK293 cells - 8 hour (AID 1224884); also: nearly all actives have a fitted effect of over 35% in size
# Summary of the method: as §2
# [15] = qHTS RealTime-Glo MT Cell Viability Assay in HepG2 cells - 16 hour (AID 1224885); also: nearly all actives have a fitted effect of over 50% in size
# Summary of the method: as §5
# [16] = qHTS RealTime-Glo MT Cell Viability Assay in HEK293 cells - 8 hour (AID 1224887); also: nearly all actives have a fitted effect of over 50% in size; also: potency is read from the fitted curve at half-maximal effect
# Summary of the method: as §6
# [17] = A CellTox Green Cytotoxicity Assay to monitor cytotoxicity in HEK293 cells - 16 hour (AID 1224888); also: nearly all actives have a fitted effect of over 35% in size
# Summary of the method: as §2
# [18] = qHTS RealTime-Glo MT Cell Viability Assay in HepG2 cells - 0 hour (AID 1224889); also: nearly all actives have a fitted effect of over 50% in size
# Summary of the method: as §5
# [19] = qHTS RealTime-Glo MT Cell Viability Assay in HEK293 cells - 24 hour (AID 1224886); also: nearly all actives have a fitted effect of over 50% in size; also: potency is read from the fitted curve at half-maximal effect
# Summary of the method: as §3
# [20] = qHTS RealTime-Glo MT Cell Viability Assay in HEK293 cells - 40 hour (AID 1224874); conditions: RealTime-Glo luminescence; max response: active compounds read low; also: nearly all actives have a fitted effect of over 50% in size; also: potency is read from the fitted curve at half-maximal effect
# Summary of the method: as §6
smiles,measurement,setting,value
C=C1c2cccc(O)c2C(O)=C2C(=O)[C@]3(O)C(O)=C(C(N)=O)C(=O)[C@@H](N(C)C)[C@@H]3[C@@H](O)[C@H]12,Potency,[1],inactive
same,Potency,[2],inactive
same,Potency,[3],inactive
same,Potency,[4],inactive
same,Potency,[5],inactive
same,Potency,[6],inactive
same,Potency,[7],inactive
same,Potency,[8],inactive
same,Potency,[9],inactive
same,Potency,[10],inactive
same,Potency,[11],inactive
same,Potency,[12],inactive
same,Potency,[13],inactive
same,Potency,[14],inactive
same,Potency,[15],inactive
same,Potency,[16],inactive
same,Potency,[17],inactive
same,Potency,[18],inactive
CCOC(=O)/C=C/C(=O)OCC,Potency,[1],inactive
same,Potency,[2],inactive
same,Potency,[3],inactive
same,Potency,[4],inactive
same,Potency,[5],inactive
same,Potency,[6],inactive
same,Potency,[9],inactive
same,Potency,[10],inactive
same,Potency,[11],inactive
same,Potency,[12],inactive
same,Potency,[13],inactive
same,Potency,[14],inactive
same,Potency,[15],inactive
same,Potency,[19],inactive
same,Potency,[16],inactive
same,Potency,[17],inactive
same,Potency,[18],inactive
CC(C)=CCC/C(C)=C/CC/C(C)=C/C(=O)OCC(=O)[C@@]1(O)CC[C@H]2[C@@H]3CCC4=CC(=O)C=C[C@]4(C)[C@H]3[C@@H](O)C[C@@]21C,Potency,[1],inactive
same,Potency,[2],inactive
same,Potency,[3],5.35 µM (active)
same,Potency,[20],4.25 µM (active)
same,Potency,[5],inactive
same,Potency,[6],inactive
same,Potency,[8],inactive
same,Potency,[9],inactive
same,Potency,[10],inactive
same,Potency,[11],inactive
same,Potency,[12],inactive
same,Potency,[13],inactive
same,Potency,[14],inactive
same,Potency,[19],4.25 µM (active)
same,Potency,[16],6.01 µM (active)
same,Potency,[17],inactive
same,Potency,[18],inactive
CC(CCC(=O)O)C(=O)O (stereo not drawn),Potency,[1],inactive
same,Potency,[2],inactive
same,Potency,[4],inactive
same,max response,[20],0%
same,Potency,[5],inactive
same,Potency,[6],inactive
same,Potency,[7],inactive
same,Potency,[8],inactive
same,Potency,[9],inactive
same,Potency,[10],inactive
same,Potency,[11],inactive
same,Potency,[12],inactive
same,Potency,[13],inactive
same,Potency,[14],inactive
same,Potency,[15],inactive
same,Potency,[19],inactive
same,Potency,[16],inactive
same,Potency,[17],inactive
same,Potency,[18],inactive
O=C(OC(=O)c1ccccc1)c1ccccc1,Potency,[1],inactive
same,Potency,[2],inactive
same,Potency,[3],inactive
same,Potency,[4],inactive
same,Potency,[5],inactive
same,Potency,[6],inactive
same,Potency,[7],inactive
same,Potency,[8],inactive
same,Potency,[9],inactive
same,Potency,[10],inactive
same,Potency,[11],inactive
same,Potency,[13],inactive
same,Potency,[14],inactive
same,Potency,[15],inactive
same,Potency,[16],inactive
same,Potency,[17],inactive
same,Potency,[18],inactive
Oc1cccc(O)c1O,Potency,[1],inactive
same,Potency,[2],inactive
same,Potency,[3],inactive
same,Potency,[4],inactive
same,Potency,[5],inactive
same,Potency,[6],inactive
same,Potency,[7],inactive
same,Potency,[8],inactive
same,Potency,[9],inactive
same,Potency,[10],inactive
same,Potency,[11],inactive
same,Potency,[12],inactive
same,Potency,[13],inactive
same,Potency,[16],inactive
same,Potency,[18],inactive
